Source: the supplement of paper PMC3334620
Whole data set: some 33,000 sequences, median “E-score (-0.5 to 0.5)” near -0.012, cut for the highest 2% near 0.29. The sample as a whole holds a higher share of the highest values than the screen did.

Target: T1, Ybr033w (UniProt P38073)
T1 sequence: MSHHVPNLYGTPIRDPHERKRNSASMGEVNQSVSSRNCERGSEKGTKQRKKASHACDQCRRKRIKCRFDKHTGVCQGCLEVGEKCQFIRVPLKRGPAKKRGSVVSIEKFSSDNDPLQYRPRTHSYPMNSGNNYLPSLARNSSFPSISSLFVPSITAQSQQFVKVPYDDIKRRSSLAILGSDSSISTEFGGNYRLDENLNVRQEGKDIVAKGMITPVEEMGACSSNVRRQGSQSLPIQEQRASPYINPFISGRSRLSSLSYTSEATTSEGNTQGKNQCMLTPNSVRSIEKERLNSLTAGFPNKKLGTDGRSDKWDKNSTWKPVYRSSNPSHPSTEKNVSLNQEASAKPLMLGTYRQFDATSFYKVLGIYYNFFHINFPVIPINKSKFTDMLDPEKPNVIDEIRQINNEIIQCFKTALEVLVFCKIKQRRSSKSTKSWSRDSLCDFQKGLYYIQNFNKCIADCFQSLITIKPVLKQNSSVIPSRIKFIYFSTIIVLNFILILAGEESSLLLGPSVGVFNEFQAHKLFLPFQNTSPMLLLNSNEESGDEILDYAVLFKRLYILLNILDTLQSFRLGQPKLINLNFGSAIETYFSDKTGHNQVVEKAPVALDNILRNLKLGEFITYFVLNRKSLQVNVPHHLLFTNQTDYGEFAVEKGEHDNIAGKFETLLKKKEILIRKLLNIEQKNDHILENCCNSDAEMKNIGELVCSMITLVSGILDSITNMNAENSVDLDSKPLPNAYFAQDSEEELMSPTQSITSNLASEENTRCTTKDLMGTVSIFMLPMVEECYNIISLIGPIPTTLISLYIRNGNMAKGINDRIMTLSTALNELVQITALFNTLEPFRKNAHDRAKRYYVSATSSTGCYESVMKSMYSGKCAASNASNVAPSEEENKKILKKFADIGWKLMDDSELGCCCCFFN
Test: PBM E-score (8-mer binding enrichment) (E-score (-0.5 to 0.5)); higher = stronger / more preferred TF binding
Details: protein concentration: 200 nM; construct: GST-full length
Summary of the method: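 Using PURExpress in vitro transcription/translation, GST-tagged yeast transcription factors were made in full-length or DNA-binding-domain form. These were applied at about 100-200 nM to double-stranded universal all-10-mer Agilent arrays, and bound protein was detected with fluorescent anti-GST. Scans were normalised with masliner before the Universal PBM Analysis Suite assigned E-scores to ungapped eight-base words pooled with their reverse complements.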

Row | Sequence | PBM E-score
1 | GCGCTGAA | -0.0684
2 | CCACCGGA | 0.172
3 | CCAAGAAA | 0.167
4 | AAAGAGCC | -0.112
5 | CTGGATTA | 0.309
6 | AGTAATAA | 0.18
7 | CTAAATGC | 0.0943
8 | ATTCAGAC | 0.0909
9 | ATTAAATG | 0.347
10 | ACATATTA | 0.349
11 | ATTAAAAC | 0.272
12 | GCCTTTCC | -0.254
13 | CGGACAAA | 0.297
14 | ACCTTTTG | -0.0505
15 | ATTTAGGC | 0.117
16 | AGGATTAG | 0.161
17 | CCTGAGAC | -0.235
18 | ACTAACCA | 0.11
19 | ATTTATTG | 0.0954
20 | ATGATCCC | 0.244
21 | ATAAATAA | 0.38
22 | AAATCCGA | 0.12
23 | GACTAGTA | 0.0157
24 | CAACCGAC | 0.107
25 | GTGGCTAA | 0.0232

Row | Sequence | PBM E-score
26 | TATTGTGA | 0.105
27 | TGAAGAAA | 0.134
28 | AAAAATGA | 0.233
29 | AAGTTTAG | 0.128
30 | AATCAATA | 0.334
31 | GATTAACC | 0.195
32 | GTATTTAA | 0.267
33 | CGGAATAG | 0.126
34 | TATCACCA | 0.0892
35 | GAATATAC | 0.141
36 | CGAATCGC | -0.0798
37 | ATGGTCAA | 0.198
38 | AGTATATG | 0.0561
39 | CTCCAGTA | 0.109
40 | AGTTTTTA | 0.181
41 | CCGGGCGA | -0.226
42 | ATAGATAA | 0.28
43 | ACTGCAGC | -0.136
44 | CTGGAAAG | -0.189
45 | ATTAAAGA | 0.327
46 | CACTGATC | 0.0744
47 | AGGGTGGG | -0.0779
48 | CGATTGGC | -0.0233
49 | TATTACGA | 0.297
50 | ATTGAAAC | 0.164

Row | Sequence | PBM E-score
51 | AACACAAC | 0.116
52 | CGGTGACG | -0.0845
53 | CGCCCCAA | -0.118
54 | CATTCTGC | 0.09
55 | AGCGCTTC | 0.016
56 | ATCTAGAC | 0.107
57 | CACAGAGC | -0.121
58 | CCGGAATA | 0.412
59 | ATAATCTC | 0.293
60 | AAACTTAC | 0.168
61 | ATAATGAA | 0.331
62 | ATAATAAG | 0.18
63 | TATAAACA | 0.247
64 | AATTGTTC | 0.339
65 | CGAAATAA | 0.264
66 | AAAAAAAA | 0.353
67 | AGATGAAA | 0.0735
68 | AATCTTCG | 0.0477
69 | AATGAAAT | 0.282
70 | CACTCTTA | 0.0582
71 | AGTTCTTC | 0.3
72 | CCCGGGAC | -0.322
73 | AAATTACG | 0.111
74 | GATATACA | 0.144
75 | CGGATATC | 0.0386

Row | Sequence | PBM E-score
76 | AAATTGTC | 0.192
77 | AATGTGAC | 0.0448
78 | AGTTGTAT | 0.0541
79 | ATCTGGGC | -0.0818
80 | GATAAATA | 0.4
81 | AAAAAAGC | 0.171
82 | ATTAATAA | 0.302
83 | ATCGTTCC | -0.196
84 | CTGTGTTA | -0.00531
85 | GTTAAGGA | 0.121
86 | ACTGACGA | -0.0835
87 | AATTTCTC | 0.299
88 | ACCGGAAA | 0.151
89 | ATCATTAG | 0.16
90 | CATTACTC | 0.11
91 | TAGGAACA | 0.316
92 | ACGGACGT | -0.144
93 | AAAGATTA | 0.203
94 | CGAGGGAA | -0.0841
95 | ACGATTAA | 0.141
96 | GAGGAACA | 0.171
97 | GACAGAGA | -0.066
98 | ATCTATTC | 0.132
99 | CTGAACAG | 0.00549
100 | CCGCCAGA | -0.0108

Row | Sequence | PBM E-score
101 | AGTAATAG | 0.218
102 | ACTATTGA | 0.243
103 | ACGGGTAT | 0.0865
104 | ATTATTAG | 0.152
105 | ATAGTAAA | 0.277
106 | ATATATAA | 0.332
107 | GAAATTAA | 0.294
108 | CTGGAAAA | 0.377
109 | ATATTCGG | 0.0327
110 | AAAATGGA | 0.197
111 | CAAATATA | 0.281
112 | TGGAAGAA | 0.347
113 | CCGCGCAC | -0.0688
114 | GAATTACC | 0.139
115 | TAGACAAA | 0.0827
116 | GACACATC | -0.11
117 | GGAATATA | 0.291
118 | GTGTAAAC | -0.00524
119 | AACTACCC | 0.0868
120 | AGATAATG | 0.181
121 | CTGCTAAG | -0.132
122 | CTAATAAC | 0.216
123 | AAATTATC | 0.418
124 | ATCTTGCG | 0.0267
125 | CAACCTTA | 0.14

Row | Sequence | PBM E-score
126 | ATGGAAAA | 0.32
127 | AATCCAGA | 0.295
128 | AAATGTTG | -0.0479
129 | AGTTATTG | 0.223
130 | GGGGAAAA | 0.208
131 | AACATAAT | 0.295
132 | ATACCATG | -0.0754
133 | AACAATCC | 0.338
134 | ACTGCTAC | 0.0898
135 | ATTTTTAG | 0.179
136 | AAAAATAA | 0.275
137 | TCGATAAA | 0.167
138 | GTCCAGAA | -0.051
139 | TCGACCGA | -0.0438
140 | ATAAAGTA | 0.306
141 | AATCTATA | 0.297
142 | AGCCCACG | -0.202
143 | GAATAAGC | 0.189
144 | CTGGAATA | 0.355
145 | TATATTGA | 0.275
146 | CTTATCCC | -0.16
147 | AGCCAGGG | -0.362
148 | AGCAGTGG | 0.0536
149 | AGTTTTCC | 0.216
150 | ACTATTTC | 0.237

Row | Sequence | PBM E-score
151 | ACTTATAG | 0.0878
152 | CCGCTTGA | -0.162
153 | AAATTAGG | 0.138
154 | CCTACCAC | -0.155
155 | GGGAATCA | 0.0407
156 | CCTTACCA | -0.00851
157 | GAGAGGTA | -0.223
158 | AAAAGTTG | 0.133
159 | ATTTCTCA | 0.192
160 | AAAATCAT | 0.31
161 | CAAAAAAG | 0.261
162 | TTAAAGAA | 0.117
163 | TAGTAATA | 0.241
164 | CCAGGAAC | -0.103
165 | AGATAATC | 0.306
166 | CATGGAAG | 0.204
167 | AAATATGT | 0.252
168 | ATATAAAA | 0.242
169 | GAGTAGTA | 0.163
170 | AGATTATG | 0.148
171 | AAAGGAAT | 0.0153
172 | GACACTAC | -0.0871
173 | AATTGACG | -0.0634
